Screening results as filed in PubChem.
hgDAF12 agonist: H. glycines DAF-12 receptor agonists, primary screen, cell-based, luminescence, HEK293, GAL4 fusion, UAS-luciferase. Nuclear hormone receptor DAF-12 (Heterodera glycines), GAL4 fusion. HEK293 GAL4-hgDAF12 UAS-luciferase reporter, agonist luminescence; normalized to butyrate control. activation, % at 6.8 µM. 370,000 compounds, 1.8% hits. AID 687014, 2013;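 active means activation above a cutoff set at the mean of all screened compounds plus 3 SD, cut at about 10% in these data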;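 further: 0% = DMSO wells and 100% = sodium butyrate wells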
DAX1 inh-1: DAX1 (NR0B1) inhibitors, primary screen, cell-based, HEK293, Gal4-DAX1, luciferase luminescence | HEK293 Gal4-DAX1 luciferase reporter | inhibition, % at 6.75 µM | 340,000 compounds, 0.99% hits;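 active means inhibition above the mean over all tested compounds plus 3 SD, cut at about 4.2% in these data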;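 further: 0% = DAX1-transfected cells with DMSO and 100% = empty-vector control cells with DMSO; inhibition shows as a rise in luminescence from relieved DAX1 repression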
ssDAF-12 act: S. stercoralis DAF-12 nuclear receptor activators, primary screen, cell-based, luminescence, HEK293, GRIP1 co-expression, lit1-tk-luc; HEK293 ssDAF-12/GRIP1 lit1-tk-luc reporter; % of 3 µM dafachronic acid response; activation, % at 6.8 µM; 370,000 compounds, 1% hits;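 active means activation above the mean over all tested compounds plus 3 SD, cut at about 0.9% in these data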;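 further: 0% = DMSO-only wells and 100% = 3 µM delta7-dafachronic acid wells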
SMARCA2 activ: SMARCA2 (BRM) function activators, primary screen, cell-based, luminescence, high throughput. 370,000 compounds, 1% hits. MG213 cells, MMTV-luciferase reporter, dexamethasone, overnight. activation, % at 9.1 µM. AID 652017, 2013; in the data active means activation above about 7.8%;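 further: 0% = vehicle wells and 100% = reference activator wells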
hcDAF-12 act: H. contortus DAF-12 nuclear receptor activators, primary screen, cell-based, luminescence, HEK293, lit1-tk-luc reporter | HEK293 hcDAF-12 lit1-tk-luc reporter; 0% DMSO, 100% Δ7-dafachronic acid | activation, % at 6.8 µM | 370,000 compounds, 1.4% hits | AID 652067, 2013;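 active means activation above the mean of all tested compounds plus 3 SD, cut at about 5.5% in these data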;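 further: 100% = response to 3 µM Δ7-dafachronic acid high control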
DAX1 inh-2: DAX1 (NR0B1) inhibitors on StAR promoter, primary screen, cell-based, luminescence, SF-1 (NR5A1), full-length DAX-1; HEK293T StAR-luciferase reporter, SF-1/DAX-1 repression relief; inhibition, % at 6.8 µM; 370,000 compounds, 1.1% hits; AID 652010, 2013;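 active means inhibition above the mean over all tested compounds plus 3 SD, cut at about 3.6% in these data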;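 further: 0% = DAX-1 cells with DMSO and 100% = cells lacking DAX-1 with DMSO; higher inhibition means more luminescence from relief of DAX-1 repression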
LXR ag: LXR agonists, Gal4 luciferase reporter, confirmation, counter-screen for hcDAF-12 agonist project, cell-based, luminescence, HEK293, H. contortus campaign; HEK293 Gal4-LXR tk-luc reporter, 24 h; normalized: DMSO 0%, positive control 100%; AID 743027, 2013; shares compounds with hcDAF-12 act; activation, % at 6.8 µM; 3,400 tested, under 10 active;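 active means mean percent activation of the reporter above a cutoff set as the average over tested compounds plus their standard deviation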
Target sequence (P55055 whole entry, looked up, the tested form may be a part): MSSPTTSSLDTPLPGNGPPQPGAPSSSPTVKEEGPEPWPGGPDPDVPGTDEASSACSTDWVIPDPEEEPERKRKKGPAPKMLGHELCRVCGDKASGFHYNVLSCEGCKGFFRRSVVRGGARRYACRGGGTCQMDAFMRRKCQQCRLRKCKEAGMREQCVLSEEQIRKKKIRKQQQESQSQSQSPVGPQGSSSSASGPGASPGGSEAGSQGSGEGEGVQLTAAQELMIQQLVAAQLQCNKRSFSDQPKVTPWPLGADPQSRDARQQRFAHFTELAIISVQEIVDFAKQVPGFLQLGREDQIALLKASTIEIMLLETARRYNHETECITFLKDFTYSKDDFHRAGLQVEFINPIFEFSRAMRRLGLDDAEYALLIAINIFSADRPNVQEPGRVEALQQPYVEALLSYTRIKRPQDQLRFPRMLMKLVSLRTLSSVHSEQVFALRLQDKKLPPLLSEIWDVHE
hcDAF12 conf: H. contortus DAF-12 receptor agonists, confirmation, cell-based, luminescence, HEK293, lit1-tk-luc, triplicate; 3,400 compounds, 61% hits; activation, % at 6.8 µM; HEK293 hcDAF-12 lit1-tk-luc reporter; % of Δ7-dafachronic acid response; shares compounds with hcDAF-12 act;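 active means mean activation across triplicate tests above the threshold derived from the earlier primary screen, cut at about 5.5% in these data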;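 further: 0% = DMSO only wells and 100% = 3 µM Δ7-dafachronic acid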
* hit, by the source's call; nt = not tested or not shown. Only some compounds are listed: those with a hit (about 4.8% of all), similar ones and a draw of the others.

SMILES	hgDAF12 agonist	DAX1 inh-1	ssDAF-12 act	SMARCA2 activ	hcDAF-12 act	DAX1 inh-2	LXR ag	hcDAF12 conf
O=C1c2ccccc2-c2nnc(-c3ccccc3)cc21	8	1	1.8*	7	7.6*	3	1	6.0*
O=C(NC(=S)Nc1ccccc1N1CCCC1)c1ccco1	5	nt	0	-1	7.6*	0	0	5
O=c1oc2c(O)cccc2cc1-c1nc2ccccc2[nH]1	9	-1	0	6	8.1*	2	1	3
Nc1c(C(=O)Nc2ccc(F)cc2)nnn1-c1cccc(C(F)(F)F)c1	-2	-1	-1	-3	-1	0	nt	nt
CC(=O)Nc1ccc(S(=O)(=O)Nc2nc3ccc(C)cc3s2)cc1	4	-1	0	3	0	0	nt	nt
O=C(CSC1=NS(=O)(=O)c2cc(Cl)ccc2N1)NCc1ccccc1	1	-1	-1	-2	7.0*	-1	0	-1
Cc1nc2ccccc2nc(C)c1=NOCc1ccccc1Cl	11*	1	0	1	8.7*	1	0	-1
COc1ccc(/C=C2\Oc3ccccc3C2=O)cc1	10*	-2	0	4	7.2*	2	1	5
Cc1ccc(OC(C)C(=O)N2CCc3ccccc32)cc1 (stereo not given)	1	-1	0	1	9.4*	1	0	3
CC(C)CC1COC(=O)N1 (stereo not given)	-2	1	-1	1	0	0	nt	nt
COc1cccc(/C=N/Nc2ccccc2C(=O)O)c1O	9	5.0*	1.4*	5	7.8*	3	1	11*
C=CCOc1ccc(C(c2c(C(=O)O)[nH]c3ccccc23)c2c(C(=O)O)[nH]c3ccccc23)cc1	3	2	0	-2	7.5*	0	0	7.6*
Cc1cc(C)c(NC(=O)CCc2c(C)noc2C)c(C)c1	1	0	-1	1	0	2	nt	nt
COc1ccccc1-n1nnnc1SCC(=O)N(CC(C)C)C1CCS(=O)(=O)C1 (stereo not given)	-1	-1	-1	1	-2	1	nt	nt
COC(=O)c1ccc(NS(=O)(=O)c2ccc(S(=O)(=O)N3CCOCC3)cc2)cc1	-3	1	-2	2	-1	0	nt	nt
O=C(NC(=S)Nc1cccc2cccnc12)c1cccs1	0	-1	-1	-1	6.6*	-1	0	4
O=C1C(C=NCc2ccco2)=C(O)c2ccccc21	15*	4.3*	1.4*	1	13*	3	1	12*
CCN1CCCC1CNC(=O)c1cc2ccc(OC)cc2[nH]1 (stereo not given)	3	0	0	3	6.6*	1	0	2
Cc1cccc(NC(=O)c2c(C)nc3ccccn23)c1	3	-1	-1	0	-1	1	nt	nt
O=C(N/N=C/c1c[nH]c2ccccc12)c1cccc([N+](=O)[O-])c1	2	0	0	-4	10*	-1	0	6.7*
O=C(O)c1ccc(N/N=C/c2cc3c(cc2[N+](=O)[O-])OCO3)cc1	0	-1	-1	3	-3	-1	nt	nt
COc1ccccc1NC(=O)/C=C\C(=O)O	0	-1	0	-1	7.3*	0	0	0
COc1ccc(N(CC(=O)NC2CCCC2)C(=O)c2ccc(N3CCCCC3)nc2)cc1	0	0	-1	-1	-1	0	nt	nt
COc1cccc(/C=N/Nc2ccc(C(=O)O)cc2)c1O	-17	-8	-3	-7	-6	-4	nt	nt
CCN1CCCC1CNC(=O)c1[nH]c2ccc(OC)cc2c1C (stereo not given)	2	3	-1	-4	-1	0	nt	nt
SMILES	hgDAF12 agonist	DAX1 inh-1	ssDAF-12 act	SMARCA2 activ	hcDAF-12 act	DAX1 inh-2	LXR ag	hcDAF12 conf
Cn1c(CNc2ccccc2O)nc2ccccc21	4	0	3.0*	5	8.4*	0	0	9.0*
Cc1ccc(NC(=O)C2CCN(C(=O)NC3CCCCC3)CC2)c(C)c1	-2	-1	-1	-2	-1	0	nt	nt
O=C(COc1ccc(Br)cc1)NCc1cn2ccccc2n1	5	-1	0	-2	-2	0	nt	nt
Cc1ccc2sc(-c3ccc(NC(=O)CCN4C(=O)c5ccccc5C4=O)cc3)nc2c1	9	nt	1	8	10.0*	2	2	9.0*
COc1ccc2c(c1)[nH]c1c(=O)n(N)cnc12	1	5.7*	1	-1	9.7*	1	0	6.4*
COc1ccc(OCc2cc(C(=O)N3CCCC(CO)C3)no2)c2ccccc12 (stereo not given)	10	1	1.4*	3	7.8*	3	1	9.5*
COc1ccc(CNC(=O)COC(=O)CN2C(=O)COc3ccccc32)cc1	-1	1	-1	-3	-1	1	nt	nt
Cc1cc(C(=O)Nc2ccc(Cl)cc2)on1	0	1	-1	-1	-1	0	nt	nt
CCCCn1c(O)c2n(c1=O)Cc1ccccc1N=C2c1ccc(C)cc1	0	nt	0	4	7.3*	1	0	4
CC(=O)NC(CC(=O)NCc1ccncc1)c1ccccc1 (stereo not given)	2	1	-1	-2	-1	0	nt	nt
Cc1ccc2nc(-c3ccc(NC(=O)COC(=O)c4ccc([N+](=O)[O-])o4)cc3)sc2c1	23*	2	1.3*	3	7.4*	4.0*	2	8.8*
NCCCCCC(=O)Nc1ccncc1	-1	-1	-1	-1	0	0	nt	nt
COc1ccc(/C=C(\C#N)C(=O)OCC(=O)NC(C)c2ccccc2)cc1 (stereo not given)	-1	-2	-1	1	-1	0	nt	nt
O=C(CN(C(=O)CCC(=O)Nc1ccccn1)c1ccc2c(c1)OCO2)NCc1ccc(F)cc1	1	1	-1	-2	-1	0	nt	nt
Cn1ccnc1Sc1ccc(/C=N/NC(=O)c2ccccc2O)cc1[N+](=O)[O-]	5	0	1	0	9.5*	0	0	7.2*
